Screening data from PubChem.
In the library only some 2.1% were active in any assay of this set; here they are far more common.
KLF5 inhibitor – kruppel-like factor 5 inhibition; DLD-1 KLF5 promoter-luciferase reporter, luminescence; inhibition, % at 5 µM; 0.23% of 290,000 active; AID 1700;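 active = inhibition above a per-plate limit of that plate's mean compound inhibition plus 3 SD, cut at about 60% in these data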;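 also: 0% = DMSO wells and 100% = LY294002 at 200 µM; higher means less KLF5 promoter-driven luciferase light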
APP transl inh – APP translation inhibition; SH-SY5Y APP 5'UTR-luciferase reporter, luminescence; inhibition, % at 2 µM; 0.82% of 190,000 active; AID 1285;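 active = inhibition above a set limit, derived from the sample mean plus 3 SD, cut at about 45% in these data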
Ba/F3 V617F tox – loss of viability in JAK2V617F-driven Ba/F3 cells; Ba/F3 EpoR-JAK2V617F viability, ATP luminescence; inhibition, % at 5.6 µM; 1.1% of 220,000 active;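 active = inhibition above the campaign mean plus 3 SD over all tested compounds, cut at about 24% in these data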;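 also: cytokine-independent growth of Ba/F3 cells driven by EpoR plus mutant JAK2; 0% = DMSO-treated cells and 100% = JAK inhibitor I control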
aSyn UTR inh – 5' untranslated region of α-synuclein, MLPCN primary screen; alpha-synuclein 5'UTR reporter, inhibitor activity; 0.82% of 300,000 active; inhibition, % (tested at 7.5 µM); AID 1813; in the data active = inhibition above about 60%;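 also: H4 neuroglioblastoma cells stably carrying SNCA 5'UTR luciferase fusion; 0% = DMSO wells and 100% = positive control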
IEC-6 cytotox – IEC-6 cytotoxicity, counter-screen for KLF5 inhibitors. luminescence viability. 0.78% of 290,000 active. AID 1825. inhibition, % at 5 µM; in the data active = inhibition above about 22%;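 also: 0% = plate median of test compound wells and 100% = cytotoxic reference compound wells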
BaF3 tox – counter-screen for JAK2V617F inhibitors: parental Ba/F3 viability inhibitors | CellTiter-Glo ATP luminescence | inhibition, % at 5.6 µM | 1.1% of 220,000 active | AID 1486;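 active = inhibition above a per-campaign cutoff, the mean inhibition of all tested compounds plus 3 SD, cut at about 27% in these data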;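 also: 0% = DMSO wells and 100% = JAK Inhibitor I control wells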
* = called active by the depositor; / = not tested or not shown.

SMILES	KLF5 inhibitor	APP transl inh	Ba/F3 V617F tox	aSyn UTR inh	IEC-6 cytotox	BaF3 tox
O=C(Nc1nccs1)[C@@H]1CCCN1C(=O)c1cccs1	-4	-8	-2	15	-5	104*
CCN=C1S/C(=C\c2ccc(O)c(OCC)c2)C(=O)N1CC	-18	-8	-2	68*	7	4
CCc1ccc(/C=N/NC(=O)c2cc(-c3ccncc3)nc3ccccc23)s1	2	91*	-4	83*	9	6
CC[C@@H](C(=O)[C@@H](C)[C@@H](O)[C@H](C)CCc1ccc(C)c(O)c1C(=O)O)[C@H]1O[C@](CC)([C@H]2CC[C@](O)(CC)[C@H](C)O2)C[C@@H]1C	32	/	/	100*	91*	/
CC(C)(C)c1ccc(-c2cc(N)n[nH]2)cc1	0	61*	-2	91*	-8	8
CC(=O)[C@]1(O)Cc2c(O)c3c(c(O)c2[C@@H](O[C@H]2C[C@H](N)[C@H](O)[C@H](C)O2)C1)C(=O)c1ccccc1C3=O	/	/	/	110*	/	/
Cc1nc(C(=O)NNC(=O)c2ccc(Cl)cc2)c(C(F)(F)F)o1	2	/	-4	28	8	31*
CC1=CC(=O)C=C(C)C1=NOS(=O)(=O)c1ccccc1	0	80*	76*	12	7	48*
CCCCCCC1/C(=N\NC(=O)c2ccccc2)CCC1C(=O)OC (centres undefined)	-22	/	/	-7	0	/
COc1cc(CNn2cnnc2)ccc1OCC(=O)NC1CCCCC1	-27	64*	-2	-4	6	1
O=C(COC(=O)CCN1C(=O)/C(=C\C=C\c2ccccc2)SC1=S)Nc1cc(F)ccc1F	-23	22	-1	64*	-8	1
CSc1ccc(/C=C(/NC(=O)c2ccco2)C(=O)N2CCOCC2)cc1	-25	/	/	-21	-10	/
CN(C)CCNc1ncnc2c1sc1nc(N3CCOCC3)c3c(c12)CC(C)(C)SC3	-29	-8	8	72*	3	10
O=C(Nc1ccc2oc(-c3ccncc3)nc2c1)c1ccccc1	-32	-1	-3	-17	-2	0
O=[N+]([O-])c1ccc(Sc2cccc3cccnc23)c([N+](=O)[O-])c1	-13	55*	-5	-5	0	-1
CC(SCc1ccccc1)C(=O)Nc1ccccc1 (centres undefined)	-14	/	/	-11	-2	/
CC(=O)N1CCN(C(=O)COC(=O)CNC(=O)c2ccccc2C)CC1	/	/	/	-1	/	/
O=[N+]([O-])c1cc(CN2CCCC2)c2cccnc2c1O	-29	3	-2	/	-9	5
COc1cc2c(cc1OC)C(c1ccccc1N)=NCC2	-1	/	38*	-1	1	47*
Cc1cc(C)c2nc(C)cc(N/N=C/c3ccc(O)cc3)c2c1	-36	/	/	112*	22	/
O=C(/C=C/c1ccco1)Nc1cccnc1	-27	-10	-1	-122	3	6
Nc1ccc(-c2nc3cc(N)ccc3o2)cc1	-88	/	/	-52	-8	/
C#CCn1cc(/C=N/Nc2nc3ccccc3[nH]2)c2ccccc21	-37	-4	3	-383	31*	4
CCCn1c(N)c(N(CCOC)C(=O)/C=C/c2ccc(C(=O)OC)cc2)c(=O)[nH]c1=O	-17	-9	0	-8	1	5
Cc1c(N=C/C=C2\N(C)c3ccccc3C2(C)C)c(=O)n(-c2ccccc2)n1C	-4	-20	-5	-30	2	-1
SMILES	KLF5 inhibitor	APP transl inh	Ba/F3 V617F tox	aSyn UTR inh	IEC-6 cytotox	BaF3 tox
COc1ccc(NC(=O)C(NC(=O)c2ccccc2)C(C)C)cc1 (centres undefined)	-18	13	-1	-22	-5	7
O=C(O)Cn1c(=O)c2c3c(sc2n(Cc2ccccc2F)c1=O)CCCC3	-37	/	/	-2	1	/
O=C(Nc1ncccc1O)c1cccc(S(=O)(=O)NCc2ccccc2)c1	/	/	/	1	/	/
CC(C)(C)c1cc[n+](C2=C([O-])c3ccccc3C(=O)/C2=N\S(=O)(=O)c2cccs2)cc1	-42	/	-3	69*	-4	-5
COc1ccc(-c2noc(CCCC(=O)O)n2)cc1	32	56*	-3	89*	1	3
O=C(NCc1ccccn1)c1cc(-c2ccc(-c3ccccc3)cc2)nc2ccccc12	-75	-107	34*	-14	14	36*
Cc1[nH]c2ccccc2c1/C=C/c1cc[n+](C)cc1	-23	-10	85*	-12	5	77*
CN(Cc1cccs1)C(=O)C1CC(=O)N(Cc2ccccc2)C1 (centres undefined)	/	/	/	-5	/	/
Cc1ccc(OC(C)C(=O)N2CC(=O)Nc3ccccc32)c(C)c1 (centres undefined)	-16	/	/	12	3	/
COc1ccccc1NC(=O)CC(=O)CSc1nnc(-c2ccc(C)cc2)n1-c1ccccc1	-21	5	-4	3	-3	-1
CNC(=O)COC(=O)c1ccccc1C(=O)c1ccc(Cl)c([N+](=O)[O-])c1	-4	54*	4	-19	-2	4
CC(C)Cn1c(N)c(C(=O)COC(=O)CC23CC4CC(CC(C4)C2)C3)c(=O)n(C)c1=O	-16	10	36*	14	11	42*
O=C(Nc1ccccn1)c1ccc(-c2ccccc2)cc1	43	/	/	63*	0	/
Cc1c(C(=O)N/N=C/C(C)C)[nH]c2c([N+](=O)[O-])cccc12	2	92*	-2	68*	7	3
COC(CNC(=O)C(=O)Nc1cc2c3c(c1)CC(=O)N3CCC2)OC	-8	/	/	-13	-7	/
Cc1c(Cl)cccc1NC(=O)CN(C1CCCCC1)S(C)(=O)=O	-10	/	/	2	-4	/
O=C(Cc1ccc(Cl)c(Cl)c1)Nc1ccc2[nH]c(=O)[nH]c2c1	17	6	-2	-5	-3	-1
Cn1c(=O)oc2cc(S(=O)(=O)N3CCc4ccccc43)ccc21	21	/	3	16	2	3
c1ccc(-c2c[n+]3c(n2-c2ccccc2)SCC3)cc1	-20	/	66*	0	-1	61*
COc1ccccc1NC(=O)c1nnn(CC(=O)Nc2ccccc2)c1N	-10	-9	4	-1	5	9
O=[N+]([O-])c1ccc(NCc2ccccc2)nc1	-35	-14	32*	-67	6	75*
O=C1C2C3C=CC(C3)C2C(=O)N1/N=C/c1cn(Cc2ccccc2)c2ccccc12 (centres undefined)	-24	7	-3	66*	-6	6
CCCSCCCNC(=O)c1ccc(C)c(NC(=O)C2=C(C)OCCS2)c1	-34	/	/	7	-2	/
CSC1=NC(C(Cl)(Cl)Cl)N=C(c2ccc(C)cc2)N1 (centres undefined)	53	71*	83*	118*	58*	64*
COc1ccccc1NC(=O)Cn1nnc(C(=O)Nc2ccccc2)c1N	-22	8	1	-9	-2	94*
S=C(NCCc1cccc(Cl)c1)NC1CCCCC1	-124	/	/	-118	0	/
COc1ccccc1C(=O)COC(=O)c1ccc(N(C)C)cc1	-71	-142	0	-218	-9	1
O=C(O)/C=C/c1ccc([N+](=O)[O-])o1	-2	18	0	10	-8	4
COc1ccc(NS(=O)(=O)c2ccc(N3CCOCC3)c(NC(=O)c3cccc(F)c3)c2)cc1	-37	-23	30*	-17	0	41*
Cc1ccc(S(=O)(=O)NCc2ccncc2)c(C)c1C	26	10	55*	-8	19	84*
